The whole screen tested about 340,000 compounds, of which about 1,000 (0.29%) were called active. No stated cut-off is given here; in the data, inconclusive means inhibition above about 29% without an active follow-up result; inactive means below that. The list is a sample of the results. Measured potencies and affinities stand elsewhere.

This experiment addresses Genome polyprotein (Dengue virus type 2 (strain 16681-PDK53)) (UniProt P29991). Description: flavivirus cap methylation enzyme inhibition – biochemical, confirmation dose response, primary screen (AID 588689). The note with it: Dengue-2 NS5 methyltransferase capping enzyme assay, at 25 µM, stronger effect = higher value.
[1] abbreviates: measured here: pilot screen replicate inhibition.

Chain of Genome polyprotein (Dengue virus type 2 (strain 16681-PDK53)) (P29991 whole entry, looked up): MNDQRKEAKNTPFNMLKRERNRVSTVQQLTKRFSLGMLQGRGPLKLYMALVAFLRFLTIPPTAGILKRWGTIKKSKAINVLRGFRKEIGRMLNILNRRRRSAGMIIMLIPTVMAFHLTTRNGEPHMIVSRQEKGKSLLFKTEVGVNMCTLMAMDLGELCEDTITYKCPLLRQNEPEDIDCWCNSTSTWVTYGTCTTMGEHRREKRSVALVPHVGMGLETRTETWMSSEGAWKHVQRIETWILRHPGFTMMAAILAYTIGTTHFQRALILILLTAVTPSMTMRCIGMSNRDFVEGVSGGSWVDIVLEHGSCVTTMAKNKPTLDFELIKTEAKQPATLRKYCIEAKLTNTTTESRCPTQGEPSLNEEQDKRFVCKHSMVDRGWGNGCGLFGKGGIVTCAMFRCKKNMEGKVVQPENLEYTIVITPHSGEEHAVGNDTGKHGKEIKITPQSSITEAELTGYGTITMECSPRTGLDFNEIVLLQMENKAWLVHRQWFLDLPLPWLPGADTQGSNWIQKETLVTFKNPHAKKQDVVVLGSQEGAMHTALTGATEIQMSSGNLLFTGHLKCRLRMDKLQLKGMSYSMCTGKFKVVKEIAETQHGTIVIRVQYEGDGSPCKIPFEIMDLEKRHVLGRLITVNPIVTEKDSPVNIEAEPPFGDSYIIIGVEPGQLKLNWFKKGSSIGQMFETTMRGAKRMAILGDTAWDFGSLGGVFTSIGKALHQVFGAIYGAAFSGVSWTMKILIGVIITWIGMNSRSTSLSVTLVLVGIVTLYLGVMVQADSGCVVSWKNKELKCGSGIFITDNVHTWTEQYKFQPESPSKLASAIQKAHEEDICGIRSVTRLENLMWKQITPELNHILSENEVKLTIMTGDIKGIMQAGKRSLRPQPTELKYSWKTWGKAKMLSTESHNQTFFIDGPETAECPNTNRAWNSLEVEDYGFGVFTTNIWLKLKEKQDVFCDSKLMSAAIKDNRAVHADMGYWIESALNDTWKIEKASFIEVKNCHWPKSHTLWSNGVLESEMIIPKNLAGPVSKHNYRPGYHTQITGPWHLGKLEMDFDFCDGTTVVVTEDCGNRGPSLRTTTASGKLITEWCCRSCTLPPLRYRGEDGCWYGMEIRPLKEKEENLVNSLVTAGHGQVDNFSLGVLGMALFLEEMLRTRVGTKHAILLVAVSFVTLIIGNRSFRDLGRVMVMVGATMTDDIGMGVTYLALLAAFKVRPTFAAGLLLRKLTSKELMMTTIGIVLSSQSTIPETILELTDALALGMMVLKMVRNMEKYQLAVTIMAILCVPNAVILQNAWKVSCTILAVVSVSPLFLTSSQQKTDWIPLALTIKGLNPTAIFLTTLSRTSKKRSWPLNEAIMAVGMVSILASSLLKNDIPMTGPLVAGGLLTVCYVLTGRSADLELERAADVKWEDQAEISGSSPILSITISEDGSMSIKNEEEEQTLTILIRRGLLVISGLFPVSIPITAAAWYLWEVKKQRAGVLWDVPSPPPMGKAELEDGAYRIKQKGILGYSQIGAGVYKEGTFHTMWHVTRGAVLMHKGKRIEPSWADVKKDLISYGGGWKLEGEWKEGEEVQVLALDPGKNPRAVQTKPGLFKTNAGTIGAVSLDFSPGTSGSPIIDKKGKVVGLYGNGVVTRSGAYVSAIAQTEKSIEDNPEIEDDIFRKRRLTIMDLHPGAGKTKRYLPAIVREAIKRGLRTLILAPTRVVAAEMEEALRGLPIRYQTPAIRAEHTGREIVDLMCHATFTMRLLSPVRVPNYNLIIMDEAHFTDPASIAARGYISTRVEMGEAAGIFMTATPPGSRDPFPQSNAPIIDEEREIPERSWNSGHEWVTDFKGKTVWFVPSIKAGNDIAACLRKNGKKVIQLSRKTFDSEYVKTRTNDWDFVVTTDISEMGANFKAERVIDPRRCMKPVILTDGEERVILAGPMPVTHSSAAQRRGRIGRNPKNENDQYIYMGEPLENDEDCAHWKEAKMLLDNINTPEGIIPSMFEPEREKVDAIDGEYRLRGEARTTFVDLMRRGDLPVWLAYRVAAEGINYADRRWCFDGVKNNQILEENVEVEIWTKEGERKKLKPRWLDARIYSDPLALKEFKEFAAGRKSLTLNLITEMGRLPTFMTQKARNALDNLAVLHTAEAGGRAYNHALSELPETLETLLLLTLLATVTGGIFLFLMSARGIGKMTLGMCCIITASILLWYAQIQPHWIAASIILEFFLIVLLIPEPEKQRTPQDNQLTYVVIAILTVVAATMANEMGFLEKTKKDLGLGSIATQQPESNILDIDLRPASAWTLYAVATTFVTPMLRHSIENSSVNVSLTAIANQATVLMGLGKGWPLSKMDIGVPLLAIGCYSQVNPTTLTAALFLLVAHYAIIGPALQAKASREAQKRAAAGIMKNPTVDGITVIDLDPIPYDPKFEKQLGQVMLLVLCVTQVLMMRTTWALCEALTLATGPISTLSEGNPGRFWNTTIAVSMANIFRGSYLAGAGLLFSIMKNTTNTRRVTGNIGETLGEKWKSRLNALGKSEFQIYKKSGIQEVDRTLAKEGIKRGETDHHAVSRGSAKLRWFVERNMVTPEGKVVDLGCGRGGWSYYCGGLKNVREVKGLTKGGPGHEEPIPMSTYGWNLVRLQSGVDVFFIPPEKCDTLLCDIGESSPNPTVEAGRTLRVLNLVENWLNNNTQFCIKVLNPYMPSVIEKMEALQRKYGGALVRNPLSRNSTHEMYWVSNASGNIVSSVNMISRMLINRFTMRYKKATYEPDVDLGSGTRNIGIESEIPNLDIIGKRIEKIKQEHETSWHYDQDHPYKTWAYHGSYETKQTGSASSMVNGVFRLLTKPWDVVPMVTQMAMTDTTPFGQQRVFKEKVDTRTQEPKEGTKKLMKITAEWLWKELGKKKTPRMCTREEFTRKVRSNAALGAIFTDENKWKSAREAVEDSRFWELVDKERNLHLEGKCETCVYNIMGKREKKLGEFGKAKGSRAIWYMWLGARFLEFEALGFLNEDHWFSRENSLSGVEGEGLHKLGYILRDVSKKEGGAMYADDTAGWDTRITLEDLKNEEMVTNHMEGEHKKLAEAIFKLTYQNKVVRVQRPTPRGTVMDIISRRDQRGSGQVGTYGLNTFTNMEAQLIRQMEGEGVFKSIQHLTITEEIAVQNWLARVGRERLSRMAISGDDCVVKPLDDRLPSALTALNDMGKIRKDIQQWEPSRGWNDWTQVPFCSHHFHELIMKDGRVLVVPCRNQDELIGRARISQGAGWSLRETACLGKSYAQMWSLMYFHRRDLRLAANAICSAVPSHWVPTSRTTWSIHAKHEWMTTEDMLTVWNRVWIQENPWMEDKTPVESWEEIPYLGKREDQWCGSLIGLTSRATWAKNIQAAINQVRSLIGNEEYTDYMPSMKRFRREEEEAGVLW

For the compound `CC(=O)c1ccc(C(=O)N(C)C2CCCN(Cc3ccccc3F)C2)s1` (stereo not drawn), the inhibition (in general, the change of the read-out against control, counted positive when it falls) was -12.1% (inactive).

With `O=S(=O)(Nc1nc(-c2ccccc2)cs1)c1cccc(C(F)(F)F)c1`, the inhibition was 19.9% (inactive). On the same count and under the same terms, the value for `Cc1ccc(S(=O)(=O)Nc2ccccc2C(=O)Nc2nc(-c3ccc(F)cc3)cs2)cc1` was 0.64% (inactive); that for `COc1ccc(-c2csc(NS(=O)(=O)c3ccc([N+](=O)[O-])cc3)n2)cc1` was 19.5% (inactive); that for `Cc1ccc(S(=O)(=O)Nc2nc(-c3ccccc3)cs2)cc1` was 23% (inactive).

Turning to `COc1ccc(S(=O)(=O)N2CCCC2C(=O)NCc2cccs2)cc1` (stereo not drawn), the inhibition was -17.2% (inactive). Same read-out and setting: the same measure for `CCOc1ccc(S(=O)(=O)N2CCCCC2)c2ccccc12`: -5.6% (inactive). In the case of `CCc1cccc(C)c1NC(=O)CSc1nc2ccccc2n1CC(=O)N(C)C`, the inhibition is -2.07% (inactive). Regarding `O=C(O)COc1ccccc1C=NNc1ccc([N+](=O)[O-])cc1S(=O)(=O)Nc1ccc(Cl)cc1`, the inhibition is 35% (inactive). As for `COc1ccc(NS(=O)(=O)c2cc([N+](=O)[O-])ccc2NN=Cc2ccccc2OCC(=O)O)cc1`, the inhibition was -8.26% (inactive).

Consider `CCN(CC)S(=O)(=O)c1ccc(N/N=C/c2ccccc2OCC(=O)O)c([N+](=O)[O-])c1`, for which the inhibition was 13.7% (inactive). Turning to `COc1ccccc1NS(=O)(=O)c1cccc(C(=O)N/N=C/c2ccccc2OCC(=O)O)c1`, the inhibition was -8.38% (inactive).

Take `O=C(O)COc1ccccc1/C=N/NC(=O)c1cc(-c2ccccc2)nc2ccccc12`: the inhibition is 7.47% (inactive). In the case of `Cc1ccc(NS(=O)(=O)c2ccc(N/N=C/c3ccncc3)c([N+](=O)[O-])c2)c(C)c1`, the inhibition was 2.21% (inactive). In the case of `O=C(O)COc1ccccc1/C=N/Nc1ccc(S(=O)(=O)N2CCOCC2)cc1[N+](=O)[O-]`, the inhibition was 6.86% (inactive). Regarding `O=C(O)COc1ccccc1/C=N/NC(=O)c1cc(-c2ccc(F)cc2)nc2ccccc12`, the inhibition is 1.48% (inactive). Turning to `CNC(=O)N(O)C1N(/N=C/c2ccc(C)cc2)C(=S)SC1(C)C` (stereo not drawn), the inhibition is -3.93% (inactive). For the compound `O=C(CCOc1ccccc1)NNC(=O)c1ccccc1`, the inhibition was -4.63% (inactive).

As for `Cc1ccc(C)c(C(=O)CCC(=O)Nc2cccnc2)c1`, the inhibition was -3.23% (inactive). As for `CC1=C(C#N)C(=O)NC1(C)O` (stereo not drawn), the inhibition was 5.14% (inactive). As to `COc1ccc(N(CC(=O)N2CCN(Cc3ccccc3)CC2)S(=O)(=O)c2ccccc2)cc1`, the inhibition is -5.2% (inactive). Consider `O=C(c1cccs1)N(Cc1ccco1)C1CCS(=O)(=O)C1` (stereo not drawn), for which the inhibition was -4.01% (inactive).

With `O=C(Nc1ccccc1)c1ccccc1NC(=O)[C@H]1CCCC[C@H]1C(=O)O`, the inhibition was -3.92% (inactive). Moreover, under setting [1], the inhibition is -1.53%. With `CCC(C)Sc1cc(-c2nc3ccc(Cl)cn3c2NC2CCCCC2)ccc1OC` (stereo not drawn), the inhibition was -12.6% (inactive).

As for `Cc1cc(OC(C)C(=O)NC2CCN(Cc3ccccc3)CC2)c2c(C)cc(=O)oc2c1` (stereo not drawn), the inhibition was -2.72% (inactive).

Consider `CCCCOC(=O)C1=C(C)NC(=O)NC1c1ccc(OC)cc1` (stereo not drawn), for which the inhibition is -0.39% (inactive). On to `Cn1cc(C(=O)Nc2ccc(F)c(F)c2)cn1`, for which the inhibition is 0% (inactive). Take `COCC(=O)Nc1ccc(N2CCCC2)c(S(=O)(=O)Nc2ccccc2OC)c1`: the inhibition is -9.92% (inactive). The same measure, in the same setting: the same measure for `COc1ccc(N(CC(=O)NCCc2ccc(Cl)cc2)S(=O)(=O)c2c(C)[nH]c(=O)[nH]c2=O)cc1`: -3.87% (inactive); for `C=CC[C@@H](CC(=O)N[C@@H](CO)Cc1ccccc1)C(=O)NC[C@@H](OC(=O)[C@@H](CC=C)Cc1ccc(F)cc1)c1ccccc1`: -8.18% (inactive). Same read-out and setting: the value for `CO/N=C(/C)CCS(=O)(=O)c1ccccc1` was -0.73% (inactive); that for `CC(C(=O)Nc1nncs1)N1C(=O)C2C3C=CC(C3)C2C1=O` (stereo not drawn) was -5.41% (inactive).

`CCN(CC(=O)NCc1cccs1)C(=O)CCC(=O)c1ccc(C)cc1`: the inhibition was -8.12% (inactive). Still for that read-out and setting: the same measure for `NC(=O)C1CCN(C(=O)CN(C2CCCCC2)S(=O)(=O)c2ccc(F)cc2)CC1`: -9.49% (inactive); for `CCN(CC)S(=O)(=O)c1ccc2c(c1)N(CC(=O)N1CCC(C(N)=O)CC1)C(=O)CO2`: -6.21% (inactive); for `O=S(=O)(c1ccc2ccccc2c1)N1CCN(S(=O)(=O)c2c(F)cccc2F)CC1`: 1.65% (inactive). As to `COc1cc(O)c(NC(C)=O)c2nonc12`, the inhibition was 15% (inactive).

As for `CCOc1cc(Cl)c(NC(C)=O)cc1OCC`, the inhibition was -5.19% (inactive).

As for `CC(C)(C)OC(=O)N1CCN(C(=O)c2[nH]cnc2C(=O)Nc2cccc(Cl)c2)CC1`, the inhibition was -10.3% (inactive). On the same count and under the same terms, the same measure for `O=CN1CCN(C(=S)NC(=O)c2ccc(Cl)cc2)CC1`: -3.86% (inactive); for `CC(C)CN1C(=O)/C(=C/c2cccs2)NC1=S`: 4.84% (inactive). `COC(=O)C1=C(C)NC(=O)/C1=C\c1cccs1`: the inhibition is 2.73% (inactive).

For the compound `O=C1NN(c2ccc(F)cc2)C(=O)/C1=C/c1cccs1`, the inhibition was 8.53% (inactive). As to `C=CCN1C(=O)/C(=C\c2cccs2)C(C(=O)OC)=C1C`, the inhibition is -4.71% (inactive). For `COc1ccc(NS(=O)(=O)c2cccc(C(=O)NCC3(N(C)C)CCCCC3)c2)cc1`, the inhibition was -10.1% (inactive). Same read-out and setting: the same measure for `COCCNC(=O)c1ccc2c(=O)n(Cc3ccco3)c(SCC(=O)Nc3ccc(OC)cc3OC)nc2c1`: -3.55% (inactive); for `COc1ccccc1N1CCN(S(=O)(=O)c2ccc3nc(-c4ccccc4)[nH]c3c2)CC1`: 1.09% (inactive).

Consider `O=C(O)CSc1c2c(nc3cc(C(=O)Nc4cccc(C(F)(F)F)c4)ccc13)CCC2`, for which the inhibition is 2.95% (inactive).

Consider `O=C(NN=C1CCCC1)C(=O)Nc1cccc(C(F)(F)F)c1`, for which the inhibition is -3.35% (inactive). On to `O=C(CSc1nc2c(c(=O)[nH]1)CCC2)Nc1cccc(Cl)c1`, for which the inhibition was -8.06% (inactive). For `O=c1c2c(nc3cc(-c4cccc(Cl)c4)[nH]n13)CCCC2`, the inhibition is 1.45% (inactive). With `Cc1ccc(S(=O)(=O)/N=C(\Nc2cccc(C)c2)Nc2nc(C)cc(C)n2)cc1`, the inhibition was -1.83% (inactive).

Turning to `N#Cc1c(Nc2ccccc2)sc(C(=O)C2CC2)c1N`, the inhibition was -8.93% (inactive). With `CCN(CC)CCNC(C(=O)Nc1ccc([N+](=O)[O-])cc1Br)c1ccccc1` (stereo not drawn), the inhibition was 3.24% (inactive). In the case of `COc1cc(C(=O)O)ccc1Cl`, the inhibition is -1.59% (inactive). `Cc1cccc(N=Nc2cnc(N)s2)c1`: the inhibition was 0.79% (inactive). As for `CC(Oc1ccc2c(-c3ccccc3)cc(=O)oc2c1)C(=O)NCCCn1ccnc1` (stereo not drawn), the inhibition was 2.17% (inactive). As for `CCC(=O)Nc1c(C)cc(C)cc1Cl`, the inhibition was -1.67% (inactive). Still for that read-out and setting: the same measure for `CCCC(=O)Nc1ccccc1NC(=O)CCC`: 0% (inactive); for `CC(C)NC1=C(Cl)C(=O)c2ccccc2C1=O`: -0.68% (inactive). `CCC(=O)NC1=C(Nc2ccc(N)cc2)C(=O)c2ccccc2C1=O`: the inhibition is 7.83% (inactive). Consider `O=C(NCCc1ccccc1)c1nc(CS(=O)(=O)c2ccc(Cl)cc2)no1`, for which the inhibition is -1.81% (inactive). Take `CCCCCC1CC(CC(=O)NC(=S)Nc2ccccc2Cl)C(=O)O1` (stereo not drawn): the inhibition was -4.68% (inactive).

`CN(C)S(=O)(=O)c1cccc2c1C(=O)c1ccccc1C2=O`: the inhibition is -1.92% (inactive).

Consider `Nc1c(C(=O)O)ccc2c1C(=O)c1ccccc1C2=O`, for which the inhibition is 24.7% (inactive). In the case of `CC1(Cc2cn(CCC#N)c3ccccc23)OCCO1`, the inhibition is 6.35% (inactive). For the compound `CC1(C)CC(=O)C(C(c2cccc([N+](=O)[O-])c2)C2C(=O)CC(C)(C)CC2=O)C(=O)C1`, the inhibition is 0% (inactive).

As for `CCOC(=O)c1cc(CC)sc1/N=C/C1C(=O)CC(C)(C)CC1=O`, the inhibition is -17.9% (inactive). On the same count and under the same terms, the same measure for `C/[N+]([O-])=C\C1C(=O)CC(C)(C)CC1=O`: -2.92% (inactive); for `CC1(C)CC(=O)C(C(=O)Cc2ccccc2[N+](=O)[O-])C(=O)C1`: -1.48% (inactive); for `Cc1ccc2nc(SCn3nnc4ccccc4c3=O)[nH]c2c1`: -4.53% (inactive). On to `COc1ccc(OCCCC(=O)ON=C(N)c2ccccc2Cl)cc1`, for which the inhibition is 1.1% (inactive). As for `CN(CCc1ccccc1)C(=O)c1ccc(NC(=O)Cc2ccc(NC(=O)C3CCCN(C(=O)C4CCC4)C3)cc2)cc1` (stereo not drawn), the inhibition is 0% (inactive). Moreover, under setting [1], the inhibition came out at 0.92%. Take `COC(=O)c1ccc(NC(=O)CSc2nnc(COc3c(C)cccc3C)o2)cc1`: the inhibition was -9.55% (inactive).

For `CC1CC(=O)c2cc(-c3ccccc3)oc2C1` (stereo not drawn), the inhibition is 5.14% (inactive). Turning to `CC1CCC(O)(C(C(=O)O)c2ccccc2)CC1` (stereo not drawn), the inhibition is -8.55% (inactive). On to `COc1cc(NC(=O)CSc2ccc(-c3ccccn3)nn2)cc(OC)c1`, for which the inhibition was 0% (inactive). Regarding `O=C(NNC1CC(=O)N(c2cccc(Cl)c2)C1=O)c1cccs1` (stereo not drawn), the inhibition was 3.87% (inactive). Turning to `O=C1CSC(=Nc2ccc(O)cc2)N1`, the inhibition was -4.89% (inactive). On the same count and under the same terms, the value for `O=C1CSC(=Nc2ccc(O)cc2)N1c1ccc(O)cc1` was -5.52% (inactive). Consider `CN(C(=O)CC1C(=O)NCCN1Cc1ccccc1C(F)(F)F)C1CCOCC1` (stereo not drawn), for which the inhibition is 0.91% (inactive). As for `O=C(NCCCN1CCCC1)C1CCN(C(=O)c2cc3sccc3n2Cc2ccc(F)cc2)CC1`, the inhibition was -2.07% (inactive). Consider `CC(/C=C/c1ccco1)=N\NC(=O)COc1ccc(C)c(C)c1`, for which the inhibition is -10.9% (inactive). Still for that read-out and setting: the same measure for `CC(=O)Nc1ccc(/C(N=Nc2ccccc2)=N/N=C(N)N)cc1`: 7.72% (inactive).

With `O=C(O)c1cccc(N/N=C(\N=Nc2ccccc2)c2ccccc2)c1`, the inhibition is 12.7% (inactive). With `CCCCn1c(SCC2CCCO2)nc2cc(S(N)(=O)=O)ccc21` (stereo not drawn), the inhibition was -11.1% (inactive).

With `CC1CCN(S(=O)(=O)c2ccc(C(=O)Nc3nnc(C4CC4)o3)cc2)CC1`, the inhibition is -8.7% (inactive). For the compound `COc1cc(NC(=O)CN2CC(c3ccccc3)CC2=O)cc(OC)c1` (stereo not drawn), the inhibition was 0.73% (inactive). As to `CCn1cc(Br)c(C(=O)N2CCN(c3ccccc3)CC2)n1`, the inhibition was -5.15% (inactive).

`COc1ccc(C(C#N)=C2C=C(Cl)C(=NO)C=C2Cl)cc1`: the inhibition is 27.6% (inactive). With `N#CC(=C1C=C(Br)C(=NO)C=C1Cl)c1cccc2ccccc12`, the inhibition is 24.1% (inactive).

Source of the values: PubChem BioAssay AID588689 (Southern Research Specialized Biocontainment Screening …, 2011).
